Measured values from PubChem BioAssay (NCATS).
Unmarked numbers belong to inactive results. Records with an inconclusive call do not appear. Activity calls are given as the source filed them. Unless noted, calls follow the shape of the dose curve; as a rule, active = well fitted curve in the direction sought with a large enough effect; inconclusive = small, poorly fitted or top-dose-only effect, or another doubt; inactive = no such curve, though single readings can be large; an effect the other way counts as inactive or inconclusive.

Key:
[1] = target: Lysosomal acid glucosylceramidase (Homo sapiens) (UniProt P04062); test: Glucocerebrosidase-p2 (AID 348; in the data active = potency below about 10 µM; also: potency is read from the fitted curve at half-maximal effect); conditions: purified GBA, blue fluorogenic substrate, 40 min
Sequence of Lysosomal acid glucosylceramidase (Homo sapiens) (P04062 whole entry, looked up): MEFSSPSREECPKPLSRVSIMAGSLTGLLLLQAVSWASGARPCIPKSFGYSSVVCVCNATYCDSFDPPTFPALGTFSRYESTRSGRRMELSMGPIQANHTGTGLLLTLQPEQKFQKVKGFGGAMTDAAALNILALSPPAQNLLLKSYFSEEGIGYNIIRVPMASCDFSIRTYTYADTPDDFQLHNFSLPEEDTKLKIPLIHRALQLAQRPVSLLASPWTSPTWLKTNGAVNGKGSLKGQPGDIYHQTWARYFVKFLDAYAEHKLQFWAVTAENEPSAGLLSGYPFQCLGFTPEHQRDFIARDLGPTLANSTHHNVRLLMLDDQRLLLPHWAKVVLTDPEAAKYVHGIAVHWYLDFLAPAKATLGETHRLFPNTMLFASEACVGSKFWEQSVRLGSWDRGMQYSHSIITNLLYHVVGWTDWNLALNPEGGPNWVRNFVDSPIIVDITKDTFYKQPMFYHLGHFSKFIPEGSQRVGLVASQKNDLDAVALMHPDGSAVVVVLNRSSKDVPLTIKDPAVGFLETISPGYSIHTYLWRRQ
In short: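 Compounds titrated from 0.6 nM upwards against 0.2 nM enzyme in pH 5.9 citric acid/KH2PO4, taurocholate, tween-20; blue fluorogenic substrate 80 uM, 40 min room temperature, stopped and read Ex 365/Em 440 for AC50.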

[2] = AP1 Signaling Pathway (AID 357; active = well fitted curve in either direction with a large enough effect, not every such curve was filed as active; also: % is scaled to controls: 0 for no effect and ±100 for the full control effect); conditions: ME-180 AP-1-bla reporter, EGF-induced, beta-lactamase ratio, 5 h; at 7.69 µM (top of the series) unless noted
In short: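 ME-180 cells with beta-lactamase reporter under AP-1 response element, stimulated with EC50 EGF; compounds tested in titration series, 5 h at 37 °C. CCF4 substrate added 2.5 h at room temperature; 460/530 nm emission ratio gave %activity and AC50.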

[3] = target: Cytochrome P450 1A2 (Homo sapiens) (UniProt P05177); test: p450-cyp1a2 (AID 410; calls by dose curve; also: potency is read from the fitted curve at half-maximal effect); conditions: recombinant CYP1A2, luciferin-ME demethylation, luminescence; series mostly up to 57 µM
Sequence of Cytochrome P450 1A2 (Homo sapiens) (P05177 whole entry, looked up): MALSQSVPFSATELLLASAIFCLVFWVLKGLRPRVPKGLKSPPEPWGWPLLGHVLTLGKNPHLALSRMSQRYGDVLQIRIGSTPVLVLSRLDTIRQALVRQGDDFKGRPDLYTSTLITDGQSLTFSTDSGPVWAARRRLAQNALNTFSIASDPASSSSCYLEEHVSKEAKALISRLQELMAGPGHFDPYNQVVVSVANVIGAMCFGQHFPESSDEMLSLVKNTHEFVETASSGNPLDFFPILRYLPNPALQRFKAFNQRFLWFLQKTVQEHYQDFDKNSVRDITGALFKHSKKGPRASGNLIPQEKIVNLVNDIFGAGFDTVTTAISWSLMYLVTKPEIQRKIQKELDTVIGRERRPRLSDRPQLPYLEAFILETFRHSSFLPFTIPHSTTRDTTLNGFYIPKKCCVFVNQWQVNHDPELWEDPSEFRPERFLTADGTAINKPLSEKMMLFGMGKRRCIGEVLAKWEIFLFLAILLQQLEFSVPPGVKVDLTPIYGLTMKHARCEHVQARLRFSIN
In short: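 Luminescent readout of luciferin formed from Luciferin-ME by human CYP1A2; data normalized against complete inhibition by 57 uM furafylline. Enzyme 20nM, substrate 100uM at Km, 100mM KPO4 buffer, 60 min reaction at room temperature.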

[4] = target: Glucocorticoid receptor (Homo sapiens) (UniProt P04150); test: GR-GFP Redistribution (AID 450;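 active = compounds whose dose series gives a full or clear partial fitted curve of increased nuclear translocation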; also: potency is read from the fitted curve at half-maximal effect); conditions: U2OS GR-GFP nuclear translocation, laser cytometry, 2 h
Sequence of Glucocorticoid receptor (Homo sapiens) (P04150 whole entry, looked up, the tested form may be a part): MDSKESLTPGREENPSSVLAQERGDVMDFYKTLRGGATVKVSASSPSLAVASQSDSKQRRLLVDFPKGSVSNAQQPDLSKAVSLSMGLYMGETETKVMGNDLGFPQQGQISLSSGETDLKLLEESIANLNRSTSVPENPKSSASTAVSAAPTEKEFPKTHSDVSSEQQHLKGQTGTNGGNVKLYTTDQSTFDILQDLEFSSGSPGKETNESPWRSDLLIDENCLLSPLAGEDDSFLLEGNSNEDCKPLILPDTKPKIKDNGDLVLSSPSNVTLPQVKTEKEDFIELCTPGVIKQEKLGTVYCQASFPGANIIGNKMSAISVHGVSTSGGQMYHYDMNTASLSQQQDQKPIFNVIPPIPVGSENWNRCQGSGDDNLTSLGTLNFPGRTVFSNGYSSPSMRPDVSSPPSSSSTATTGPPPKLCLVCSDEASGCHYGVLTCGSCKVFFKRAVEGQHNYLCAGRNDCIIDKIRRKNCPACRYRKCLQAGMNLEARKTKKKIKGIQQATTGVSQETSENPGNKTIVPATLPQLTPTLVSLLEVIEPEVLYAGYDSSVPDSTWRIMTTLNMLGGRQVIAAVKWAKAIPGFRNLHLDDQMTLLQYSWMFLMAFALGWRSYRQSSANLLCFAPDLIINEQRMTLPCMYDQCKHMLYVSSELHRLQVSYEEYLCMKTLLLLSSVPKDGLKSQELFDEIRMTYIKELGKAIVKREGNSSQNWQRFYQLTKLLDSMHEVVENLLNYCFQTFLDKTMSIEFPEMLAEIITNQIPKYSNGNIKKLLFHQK

[5] = target: Glucocorticoid receptor (Homo sapiens) (UniProt P04150); test: GR-EFC Redistribution (AID 451; calls by dose curve; also: potency is read from the fitted curve at half-maximal effect); conditions: CHO-K1 GR-EFC translocation, beta-gal luminescence, 2 h
In short: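 CHO-K1 cells stably expressing nuclear-localized β-gal enzyme acceptor and GR fused C-terminally to the enzyme donor fragment; ligand-driven nuclear translocation restores β-gal by complementation. Compounds titrated up to 46 uM final, 2 h at 37 °C; luminescence read.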

[6] = target: 3',5'-cyclic-AMP phosphodiesterase 4B (Homo sapiens) (UniProt Q07343); test: qHTS Assay for Inhibitors of PDE-IV (AID 607; active = well fitted activation curve with a large enough effect in the main read-out, with a control signal flat, not every such curve was filed as active; also: % of control where 0% means no effect); conditions: HEK293 ACTOne CNG channel cells, membrane potential fluorescence; series mostly up to 22.9 µM
Sequence of 3',5'-cyclic-AMP phosphodiesterase 4B (Homo sapiens) (Q07343 whole entry, looked up): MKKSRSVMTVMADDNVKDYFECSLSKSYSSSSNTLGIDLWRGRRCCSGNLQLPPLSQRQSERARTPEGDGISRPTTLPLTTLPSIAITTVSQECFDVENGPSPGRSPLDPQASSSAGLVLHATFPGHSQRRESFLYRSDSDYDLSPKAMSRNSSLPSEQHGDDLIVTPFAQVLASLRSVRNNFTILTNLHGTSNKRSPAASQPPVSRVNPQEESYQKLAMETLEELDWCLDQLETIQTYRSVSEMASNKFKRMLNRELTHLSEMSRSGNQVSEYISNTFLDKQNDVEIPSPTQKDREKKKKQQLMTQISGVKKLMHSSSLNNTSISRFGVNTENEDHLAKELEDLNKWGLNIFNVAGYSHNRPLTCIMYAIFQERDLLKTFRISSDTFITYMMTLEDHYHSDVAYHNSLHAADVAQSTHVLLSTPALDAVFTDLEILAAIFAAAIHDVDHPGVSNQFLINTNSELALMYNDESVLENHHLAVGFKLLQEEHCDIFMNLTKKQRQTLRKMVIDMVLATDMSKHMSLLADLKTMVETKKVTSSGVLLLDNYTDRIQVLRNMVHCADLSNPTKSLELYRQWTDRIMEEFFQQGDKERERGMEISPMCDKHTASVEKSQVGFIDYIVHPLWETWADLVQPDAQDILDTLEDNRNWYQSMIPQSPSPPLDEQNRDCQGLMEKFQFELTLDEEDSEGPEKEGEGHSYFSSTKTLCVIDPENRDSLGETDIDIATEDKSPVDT
In short: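 Live HEK293 cells with a modified cyclic nucleotide-gated (CNG) channel report intracellular cAMP via membrane-potential dye fluorescence (ex 535/em 590 nm). Endogenous PDE-IV was targeted. Compounds were tested at up to 22.9 uM final; RO 20-1724 100 uM served as control.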

[7] = target: Cytochrome P450 2C9 (Homo sapiens) (UniProt P11712); test: qHTS Assay for Inhibitors and Substrates of Cytochrome P450 2C9 (AID 883); conditions: recombinant CYP2C9, luciferin-H luminescence, 60 min; series mostly up to 57.1 µM; also: potency is read from the fitted curve at half-maximal effect; nearly all actives have a fitted effect of over 60% in size
Sequence of Cytochrome P450 2C9 (Homo sapiens) (P11712 whole entry, looked up): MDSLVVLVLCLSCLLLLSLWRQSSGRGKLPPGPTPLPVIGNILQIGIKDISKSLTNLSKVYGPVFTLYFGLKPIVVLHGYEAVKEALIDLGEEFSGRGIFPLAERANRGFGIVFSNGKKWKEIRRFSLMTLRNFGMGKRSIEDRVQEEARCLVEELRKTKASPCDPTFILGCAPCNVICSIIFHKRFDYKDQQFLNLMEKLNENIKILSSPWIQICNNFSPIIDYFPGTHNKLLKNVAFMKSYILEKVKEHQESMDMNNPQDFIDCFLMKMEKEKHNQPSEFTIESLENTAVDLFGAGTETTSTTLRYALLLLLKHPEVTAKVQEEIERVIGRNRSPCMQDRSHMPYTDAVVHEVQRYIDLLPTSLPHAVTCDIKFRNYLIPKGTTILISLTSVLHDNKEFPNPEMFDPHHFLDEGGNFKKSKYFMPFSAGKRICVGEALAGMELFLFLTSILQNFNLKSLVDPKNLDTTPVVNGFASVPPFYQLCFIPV
In short: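 Human CYP2C9 (10nM) hydroxylated Luciferin-H (100uM, at its KM) to luciferin in 25mM KPO4. Compound was preincubated 10 min at 37C, then NADPH regeneration started a 60 min reaction at 37C. Luminescence was read after detection reagent, normalized to 57uM sulphaphenazole.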

[8] = target: Cytochrome P450 3A4 (Homo sapiens) (UniProt P08684); test: qHTS Assay for Activators of Cytochrome P450 3A4 (AID 885); conditions: recombinant CYP3A4, Luciferin-PPXE luminescence, 60 min; series mostly up to 57.1 µM; also: nearly all actives have a fitted effect of over 65% in size
Sequence of Cytochrome P450 3A4 (Homo sapiens) (P08684 whole entry, looked up): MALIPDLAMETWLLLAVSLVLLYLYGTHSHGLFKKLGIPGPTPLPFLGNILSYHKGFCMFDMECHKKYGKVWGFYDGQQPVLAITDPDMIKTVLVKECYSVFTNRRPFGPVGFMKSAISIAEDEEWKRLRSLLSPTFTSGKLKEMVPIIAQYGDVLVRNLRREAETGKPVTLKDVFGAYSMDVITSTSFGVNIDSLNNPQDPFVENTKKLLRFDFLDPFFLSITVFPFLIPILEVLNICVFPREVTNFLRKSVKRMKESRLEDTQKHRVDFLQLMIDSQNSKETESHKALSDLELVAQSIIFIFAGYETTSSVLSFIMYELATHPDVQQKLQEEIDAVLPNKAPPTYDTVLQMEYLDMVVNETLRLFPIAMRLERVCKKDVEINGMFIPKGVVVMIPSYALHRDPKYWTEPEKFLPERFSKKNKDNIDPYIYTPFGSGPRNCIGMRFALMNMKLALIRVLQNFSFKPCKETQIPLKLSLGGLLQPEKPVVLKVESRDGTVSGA
In short: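 Quantitative HTS format: compounds preincubated with 20nM human CYP3A4 and Luciferin-PPXE substrate at KM, reaction started by NADPH regeneration, stopped after 60 min, luciferase luminescence read 20 min later.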

[9] = target: Dual specificity protein kinase CLK4 (Homo sapiens) (UniProt Q9HAZ1); test: qHTS Assay for Inhibitors of CDC-like Kinase 4 (Kinase-Glo Assay) (AID 1770); conditions: recombinant Clk4, Kinase-Glo ATP depletion luminescence; series mostly up to 66.7 µM; also: nearly all actives have a fitted effect of over 65% in size; also: potency is read from the fitted curve at half-maximal effect
Sequence of Dual specificity protein kinase CLK4 (Homo sapiens) (Q9HAZ1 whole entry, looked up): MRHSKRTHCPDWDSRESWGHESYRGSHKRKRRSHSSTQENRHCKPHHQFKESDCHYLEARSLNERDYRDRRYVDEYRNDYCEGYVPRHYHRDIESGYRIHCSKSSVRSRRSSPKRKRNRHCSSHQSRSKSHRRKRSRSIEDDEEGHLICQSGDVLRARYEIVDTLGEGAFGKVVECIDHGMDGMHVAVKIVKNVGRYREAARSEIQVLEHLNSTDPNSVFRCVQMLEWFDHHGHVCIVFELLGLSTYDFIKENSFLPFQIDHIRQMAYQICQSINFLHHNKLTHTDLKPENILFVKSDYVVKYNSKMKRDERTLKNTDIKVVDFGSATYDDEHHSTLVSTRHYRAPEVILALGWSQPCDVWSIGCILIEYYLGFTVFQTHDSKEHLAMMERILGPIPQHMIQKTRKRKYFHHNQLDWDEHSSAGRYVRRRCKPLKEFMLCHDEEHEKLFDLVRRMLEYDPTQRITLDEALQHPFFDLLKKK
In short: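 Readout: Kinase-Glo luminescence from ATP left after a 4.5 h room-temperature reaction of 25 nM Clk4 with 100 uM RS peptide and 1 uM ATP (final). Buffer: 25 mM Tris pH 7.5, 10 mM MgCl2.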

[10] = target: Dual specificity protein kinase CLK4 (Homo sapiens) (UniProt Q9HAZ1); test: qHTS Assay for Inhibitors of CDC-like Kinase 4 (ADP-FP Assay) (AID 1795); conditions: Transcreener ADP fluorescence polarization; series mostly up to 50 µM; also: nearly all actives have a fitted effect of over 60% in size; also: potency is read from the fitted curve at half-maximal effect
In short: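 FP readout: Orange Transcreener ADP2 tracer (4 nM) plus ADP antibody, read after 30 min at room temperature. Kinase step: 6.25 nM Clk4, 100 uM RS peptide, 1 uM ATP, pH 7.5, 1 h.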

[11] = NFAT Signaling Pathway (AID 444; active = well fitted curve in either direction with a large enough effect, not every such curve was filed as active;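 also: carbachol stimulus at about its EC50 of 1 µM final; % is scaled to controls: 0 for no effect and ±100 for the full control effect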); conditions: Jurkat NFAT-bla M1, carbachol, beta-lactamase ratio, 5 h; at 7.69 µM (top of the series) unless noted
In short: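 Jurkat cells carrying an NFAT-driven β-lactamase reporter and co-transfected muscarinic M1 receptor were treated with compound plus carbachol (1 uM final, an EC50 level) for 5 h at 37 °C. CCF4 loading followed for 1 h at RT; 460/530 nm ratio gave %activity.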

[12] = Stat Signaling Pathway (AID 446; active = well fitted curve in either direction with a large enough effect, not every such curve was filed as active;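 also: ME-180 cervical cancer cells given 40 pM IL-6 alongside compound; SIE-controlled beta-lactamase reporter measured as 460/530 nm FRET emission ratio; % is scaled to controls: 0 for no effect and ±100 for the full control effect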); conditions: ME-180 SIE beta-lactamase reporter, IL-6 stimulated, 5 h; series mostly up to 7.69 µM
In short: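 IL-6/STAT signaling read in ME-180 cells via an SIE beta-lactamase reporter. Stimulus was 40 pM IL-6 (its AC50) for 5 hrs, so both activation and inhibition register.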

[13] = target: Ubiquitin carboxyl-terminal hydrolase 1 (Homo sapiens) (UniProt O94782); test: Inhibitors of USP1/UAF1: Pilot qHTS (AID 504865); conditions: purified USP1/UAF1, Ub-rhodamine cleavage fluorescence; series mostly up to 54.9 µM;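 also: rhodamine fluorescence freed from ubiquitin-rhodamine substrate followed over time; top concentration of the series differs between compounds; % is scaled to controls: 0 for no effect and ±100 for the full control effect; nearly all actives have a fitted effect of over 35% in size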
Sequence of Ubiquitin carboxyl-terminal hydrolase 1 (Homo sapiens) (O94782 whole entry, looked up): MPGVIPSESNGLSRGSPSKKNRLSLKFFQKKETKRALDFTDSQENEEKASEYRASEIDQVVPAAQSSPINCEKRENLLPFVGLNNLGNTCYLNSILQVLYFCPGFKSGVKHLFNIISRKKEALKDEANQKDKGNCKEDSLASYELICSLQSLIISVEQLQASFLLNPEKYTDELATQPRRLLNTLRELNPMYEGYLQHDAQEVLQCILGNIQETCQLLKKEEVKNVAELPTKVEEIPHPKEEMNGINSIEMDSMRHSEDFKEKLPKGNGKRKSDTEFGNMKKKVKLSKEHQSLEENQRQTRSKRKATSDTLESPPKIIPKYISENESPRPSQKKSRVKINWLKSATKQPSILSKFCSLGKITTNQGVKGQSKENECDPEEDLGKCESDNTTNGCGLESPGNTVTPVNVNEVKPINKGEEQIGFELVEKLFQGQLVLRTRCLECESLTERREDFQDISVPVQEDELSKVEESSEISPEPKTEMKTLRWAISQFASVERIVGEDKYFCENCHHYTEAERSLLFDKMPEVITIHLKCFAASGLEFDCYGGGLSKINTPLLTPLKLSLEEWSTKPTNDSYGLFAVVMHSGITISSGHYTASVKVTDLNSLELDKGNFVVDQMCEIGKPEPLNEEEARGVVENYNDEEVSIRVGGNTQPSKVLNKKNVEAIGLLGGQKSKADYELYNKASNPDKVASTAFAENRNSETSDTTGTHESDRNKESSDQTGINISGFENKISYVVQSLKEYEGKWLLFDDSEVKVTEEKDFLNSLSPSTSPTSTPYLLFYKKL
In short: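 1nM USP1/UAF1 + cpd, 15 min RT; start w/ Ub-Rho 150nM final; kinetic FL 480/540 nm, 6 reads q60 s. Buffer 50mM HEPES pH 7.8, 0.5mM EDTA, 1mM TCEP, 0.01% Tween-20, 0.1 mg/ml BSA.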

[14] = target: Mitogen-activated protein kinase 10 (Mus musculus) (UniProt Q61831); test: JNK3 AlphaScreen Assay (AID 530; active = well fitted curve in either direction with a large enough effect, not every such curve was filed as active;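 also: kinase came from lysate of stimulated human HepG2 cells; signal reports phosphorylation of biotinylated GST-cJun 1-79 at Ser73 with 10 µM ATP; % is scaled to controls: 0 for no effect and ±100 for the full control effect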); conditions: JNK3 lysate, c-Jun phosphorylation; series mostly up to 57.1 µM
In short: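 Inhibitors reduce antibody binding to phosphorylated biotin-cJun, lowering AlphaScreen luminescence. Lysates from HepG2 cells pre-activated by IL-1beta plus TNF-alpha supplied JNK3; compounds were titrated.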

[15] = target: Cytochrome P450 2D6 (Homo sapiens) (UniProt P10635); test: qHTS Assay for Inhibitors and Substrates of Cytochrome P450 2D6 (AID 891); conditions: recombinant CYP2D6, luciferin-ME EGE luminescence; series mostly up to 57.1 µM; also: potency is read from the fitted curve at half-maximal effect; nearly all actives have a fitted effect of over 60% in size
In short: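 Human CYP2D6 (5 nM) with 30 uM Luciferin-ME EGE (at Km) in 100 mM KPO4, compound preincubated 10 min, then NADPH regeneration system for 60 min at room temperature. Luciferin read by luminescence; normalized to 1.43 uM quinidine.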

[16] = qHTS Assay for Identification of Small Molecule Agonists for Hypoxia Response Element Signaling Pathway (AID 914; active = well fitted activation curve with a large enough effect in the signal ratio, with a control signal flat, not every such curve was filed as active; the % refers to the signal ratio; also: % of control where 0% means no effect); conditions: ME-180 (cervical carcinoma) HRE-bla reporter, beta-lactamase ratio, CoCl2, 17 h; activation: stronger effect = higher value
In short: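 Read-out: CCF4 FRET ratio of 460nm to 530nm emission (excitation 405nm) after 2.5 hours at room temperature, taken from HRE-bla ME-180 cells that had been exposed to compound and EC50 CoCl2 for 17 hours.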

[17] = target: Cytochrome P450 3A4 (Homo sapiens) (UniProt P08684); test: qHTS Assay for Inhibitors and Substrates of Cytochrome P450 3A4 (AID 884); conditions: recombinant CYP3A4, Luciferin-PPXE luminescence; series mostly up to 57.1 µM; also: potency is read from the fitted curve at half-maximal effect; nearly all actives have a fitted effect of over 50% in size
In short: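 20 nM human CYP3A4 with 25 uM Luciferin-PPXE (at KM) in 200 mM KPO4, preincubated 10 min with compound; NADPH regeneration started a 60 min RT reaction. Luciferin detected by luminescence, normalized to 57 uM ketoconazole as full inhibition.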

| SMILES | Potency [1] [µM] | activity change, negative = inhibition [2] [%] | Potency [3] | Potency [4] [µM] | Potency [5] [µM] | Potency [6] | Potency [7] | outcome [8] | Potency [9] | Potency [10] | activity change, negative = inhibition [11] [%] | outcome [12] | Potency [13] | Potency [14] | Potency [15] | activation [16] [%] | Potency [17] |
| --- | --- | --- | --- | --- | --- | --- | --- | --- | --- | --- | --- | --- | --- | --- | --- | --- | --- |
| COc1ccc(-c2nc3cnc(Oc4cccc(Cl)c4)nc3n(C[C@H]3CCCO3)c2=O)cc1 | > 11.4 | -13.7 | 5.01 µM (active) | > 9.22 | > 46 | inactive | 5.01 µM (active) | inactive | inactive | inactive |  |  |  |  |  |  |  |
| COCCn1c(=O)c(CCc2ccccc2)nc2cnc(OCc3ccccc3)nc21 |  | -21.6 |  |  | > 46 |  |  |  | inactive | inactive | 4.34 | inactive | inactive |  |  |  |  |
| N#Cc1cccc(-c2nc(NCCN3CCOCC3)c3ccccc3n2)c1 | > 11.4 | -13 | 1 µM (active) | > 46 | > 46 | inactive |  | inactive | 11.2 µM (active) | 7.94 µM (active) |  | inactive | inactive | inactive | 7.94 µM (active) | -16.9 |  |
| Cc1cnc(CNc2ncnc3ccc(-c4ccccc4C)cc23)cn1 | > 11.4 | -14.7 | 6.31 µM (active) | > 46 | > 46 | inactive |  | inactive | 28.2 µM (active) |  | -7.95 | inactive |  |  |  |  | 3.98 µM (active) |
| c1ccc2c(NCCN3CCOCC3)nc(-c3ccc4c(c3)OCO4)nc2c1 | > 11.4 | -11.7 |  |  | > 46 | inactive |  |  | inactive | inactive | 12.2 | inactive | inactive | inactive |  |  |  |
| CCNc1ncc2nc(CCc3ccccc3)c(=O)n(CCC#N)c2n1 |  | -12.2 | 3.98 µM (active) | > 9.22 | > 46 |  | 6.31 µM (active) | inactive | inactive | inactive | -10.7 | inactive | inactive |  | 0.158 µM (active) |  |  |
| O=c1c(CCc2ccccc2)nc2cnc(Oc3ccccc3)nc2n1C1CC1 | > 11.4 | -15.6 | 7.94 µM (active) |  | > 46 |  |  | inactive | inactive | inactive | -5.31 | inactive | inactive |  |  |  |  |
